MITF primary = human MITF inhibition, primary screen; inhibition, % at 2.6 µM; 0.91% of 650,000 active; AlphaScreen MITF homodimerization, bead proximity signal; in the data active means inhibition above about 50%;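 further: 0% = vehicle wells with protein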
GPR151 activ = activators of human GPR151; Q8TDV0; PathHunter beta-arrestin GPR151 cells, luminescence; activation, % at 11.2 µM; 1% of 650,000 active; AID 1508602; in the data active means activation above about 4.9%;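 further: 0% = median of compound wells and 100% = cells with positive control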
Target sequence (Q8TDV0 whole entry, looked up): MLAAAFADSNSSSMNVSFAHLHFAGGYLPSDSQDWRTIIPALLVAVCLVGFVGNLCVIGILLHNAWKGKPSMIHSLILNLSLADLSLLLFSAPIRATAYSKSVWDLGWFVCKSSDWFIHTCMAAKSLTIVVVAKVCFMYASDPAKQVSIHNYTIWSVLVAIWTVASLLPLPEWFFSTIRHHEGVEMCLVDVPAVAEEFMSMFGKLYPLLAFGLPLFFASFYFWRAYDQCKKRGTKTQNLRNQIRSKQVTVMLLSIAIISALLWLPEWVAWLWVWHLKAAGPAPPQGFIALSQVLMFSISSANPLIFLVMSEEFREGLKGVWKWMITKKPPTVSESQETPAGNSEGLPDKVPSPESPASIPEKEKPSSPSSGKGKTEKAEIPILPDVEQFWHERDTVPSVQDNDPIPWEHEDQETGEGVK
TEAD-YAP block = TEAD-YAP interaction inhibition. HEK-TIYL cells, TEAD-Gal4/YAP UAS-luciferase luminescence. inhibition, % at 9.12 µM. 1.4% of 640,000 active; in the data active means inhibition above about 32%;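 further: 0% = median of test compound wells and 100% = reference inhibitor wells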
FBW7 activator = human FBW7 E3 ligase activation, primary screen; AlphaScreen FBW7–phospho-cyclin E peptide binding, activator screen; 0.13% of 650,000 active; normalized activity (activation), % at 26.1 µM; Q969H0; in the data active means normalized activity above about 1.9%;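 further: purified mutant Fbw7 with reduced substrate affinity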
* marks the source's active call; other numbers are inactive results. Only some compounds are listed: those with a hit (about 3.4% of all), similar ones and a draw of the others.

Results for COc1cc(/C=C2/C(=O)NN(c3ccc(F)c(Cl)c3)C2=O)cc(Br)c1O ?
MITF primary: 13.2; GPR151 activ: -0.5; TEAD-YAP block: -0.3; FBW7 activator: 0.4

How did COc1cc(-c2cnn3ccc(Nc4cc(OC)c(OC)c(OC)c4)nc23)ccc1O do in these assays?
MITF primary: 7.3; GPR151 activ: 1.8; TEAD-YAP block: 71.0*; FBW7 activator: 0.5

What do the screens show for `COc1ccc(S(=O)(=O)Nc2cc(Cl)ccc2OC)cc1`?
MITF primary: 3.0; GPR151 activ: -2.9; TEAD-YAP block: 61.3*; FBW7 activator: 0.5

How did O=C(O)CC1S/C(=N/N=C/c2ccc(O)cc2O)NC1=O (centres undefined) do in these assays?
MITF primary: 19.5; GPR151 activ: -2.6; TEAD-YAP block: 3.8; FBW7 activator: -0.4

What do the screens show for `CCOC(=O)c1csc(NC(=O)c2ccc(S(=O)(=O)N3CCc4ccccc43)cc2)n1`?
MITF primary: 20.2; GPR151 activ: -0.4; TEAD-YAP block: 35.4*; FBW7 activator: -0.1

Results for CN(C)c1ccc(/C=C(\C#N)c2ccccn2)cc1 ?
MITF primary: 12.8; GPR151 activ: -10.4; TEAD-YAP block: 90.6*; FBW7 activator: 0.2

How did CC(=O)c1ccc(NC(=O)CSc2nc(C)c(C)c(C)n2)cc1 do in these assays?
MITF primary: 8.4; GPR151 activ: 1.2; TEAD-YAP block: -3.5; FBW7 activator: 0.2

How did CC(=O)Nc1ccc(OCc2ccc(C(=O)c3ccccc3)cc2)cc1 do in these assays?
MITF primary: -5.4; GPR151 activ: 0.7; TEAD-YAP block: -3.5; FBW7 activator: -0.2

Results for Cc1ccc(NC(=O)/C(Cl)=C\c2ccccc2)cc1 ?
MITF primary: 14.1; GPR151 activ: -3.9; TEAD-YAP block: 65.5*; FBW7 activator: 0.8

What do the screens show for `COCCNc1ccnc2c(-c3ccc4c(c3)OCO4)cnn12`?
MITF primary: 9.9; GPR151 activ: -2.4; TEAD-YAP block: 50.7*; FBW7 activator: 0.2

How did CC(C)n1cnc2c(NCc3nc4ccccc4[nH]3)nc(Nc3nccc4ccccc34)nc21 do in these assays?
MITF primary: 4.4; GPR151 activ: 0.1; TEAD-YAP block: 42.9*; FBW7 activator: 0.6

How did O=C(/C=C/c1ccc(F)cc1)Nc1cc([N+](=O)[O-])ccc1F do in these assays?
MITF primary: 2.6; GPR151 activ: -0.2; TEAD-YAP block: 53.4*; FBW7 activator: 0.2

How did O=C(Nc1cc(Sc2ccc(F)cc2)cc([N+](=O)[O-])c1)c1oc(=O)c2ccccc2c1-c1ccccc1 do in these assays?
MITF primary: 4.0; GPR151 activ: -1.9; TEAD-YAP block: -4.0; FBW7 activator: 0.1

Results for Cc1nc2c(C(=O)NC3CC3)cnn2c(C)c1Cc1ccccc1 ?
MITF primary: -6.9; GPR151 activ: -0.2; TEAD-YAP block: -3.6; FBW7 activator: -0.3

How did CCOc1ccc(C2C(C(=O)OC(C)C)=C(C)Nc3nnnn32)cc1 (centres undefined) do in these assays?
MITF primary: -0.3; GPR151 activ: -0.9; TEAD-YAP block: 0.0; FBW7 activator: 0.0

What do the screens show for `O=C1OC(Nc2nc3ccccc3s2)c2ccccc21` (centres undefined)?
MITF primary: 10.2; GPR151 activ: -0.6; TEAD-YAP block: -4.3; FBW7 activator: 2.0*

Results for CCN1/C(=C/c2ccc3ccc(C)cc3[n+]2C)Sc2ccccc21 ?
MITF primary: 20.3; GPR151 activ: 1.8; TEAD-YAP block: 89.5*; FBW7 activator: -0.5

What do the screens show for `CCN1C(=O)/C(=C\c2cc(C)n(-c3ccccc3F)c2C)C(C(=O)OC)=C1C`?
MITF primary: 18.2; GPR151 activ: -0.9; TEAD-YAP block: 37.9*; FBW7 activator: -0.1

How did CC(=O)c1ccc(NS(=O)(=O)c2ccc(N3C(=O)c4ccccc4C3=O)cc2)cc1 do in these assays?
MITF primary: 21.8; GPR151 activ: 0.3; TEAD-YAP block: -6.5; FBW7 activator: 0.1

What do the screens show for `COc1ccc(NC2CC(=O)N(c3ccc(OC)cc3)C2=O)cc1` (centres undefined)?
MITF primary: -4.8; GPR151 activ: -1.9; TEAD-YAP block: 0.3; FBW7 activator: -0.2

What do the screens show for `CCCCOc1ccccc1C1CC(=O)NC2=C1C(=O)CCC2` (centres undefined)?
MITF primary: 2.0; GPR151 activ: 0.0; TEAD-YAP block: 57.0*; FBW7 activator: -0.3

How did Cc1nc2ccc([N+](=O)[O-])cc2s1 do in these assays?
MITF primary: 8.0; GPR151 activ: -0.1; TEAD-YAP block: 11.9; FBW7 activator: 0.0

Results for COc1cccc(Oc2c(C)oc3cc(OS(C)(=O)=O)ccc3c2=O)c1 ?
MITF primary: -4.5; GPR151 activ: 0.7; TEAD-YAP block: 44.1*; FBW7 activator: 0.0

Results for CC(C)(C)SCCNC(=O)c1ccc(CN(c2ccccc2)S(C)(=O)=O)cc1 ?
MITF primary: 2.7; GPR151 activ: -0.9; TEAD-YAP block: -24.3; FBW7 activator: 0.6

What do the screens show for `COc1cc(/C=N/NC(=O)CC2C(=O)NN=C2C)cc(OC)c1OC(C)=O` (centres undefined)?
MITF primary: 0.4; GPR151 activ: 0.8; TEAD-YAP block: 2.0; FBW7 activator: 0.0

What do the screens show for `CCC(CC)NC(=O)c1cc([N+](=O)[O-])ccc1N1CCOCC1`?
MITF primary: 3.5; GPR151 activ: 0.9; TEAD-YAP block: 8.9; FBW7 activator: 0.0

How did CNC(=O)CSc1nnc(-c2cccnc2)n1CCc1ccccc1 do in these assays?
MITF primary: -7.9; GPR151 activ: 0.1; TEAD-YAP block: -3.4; FBW7 activator: -0.1

How did O=C(c1ccccc1F)N1CCN(C(c2ccccc2)c2ccccc2)CC1 do in these assays?
MITF primary: 2.6; GPR151 activ: 1.6; TEAD-YAP block: -2.7; FBW7 activator: 0.1

What do the screens show for `O=[N+]([O-])c1cccc(/C=N/Nc2ccccn2)c1O`?
MITF primary: 94.0*; GPR151 activ: 4.2; TEAD-YAP block: 77.7*; FBW7 activator: -0.3

How did CN1CCN(C(CNS(=O)(=O)c2ccc(Cl)cc2)c2ccc3c(c2)OCO3)CC1 (centres undefined) do in these assays?
MITF primary: 16.8; GPR151 activ: -0.5; TEAD-YAP block: 13.4; FBW7 activator: 2.4*

What do the screens show for `CCCNc1nc(NCc2ccc3c(c2)OCO3)nc2nc[nH]c12`?
MITF primary: -1.9; GPR151 activ: -1.7; TEAD-YAP block: -16.8; FBW7 activator: 0.0

Results for CC(=O)c1cccc(Nc2nc(-c3ccc(C(C)(C)C)cc3)nc3ccccc23)c1 ?
MITF primary: 0.8; GPR151 activ: 1.5; TEAD-YAP block: 58.9*; FBW7 activator: -0.2

Results for CC1(c2ccccc2)CC(C)(C)N2C(=O)/C(=C3\SC(=O)NC3=O)c3cccc1c32 (centres undefined) ?
MITF primary: 2.7; GPR151 activ: -0.2; TEAD-YAP block: 50.1*; FBW7 activator: -0.3

Results for COc1ccc(CN2CCC3(CCC(CNC(=O)C(C)C)O3)CC2)c(OC)c1C (centres undefined) ?
MITF primary: 12.8; GPR151 activ: 0.0; TEAD-YAP block: -19.1; FBW7 activator: 0.1

Results for CC1=C(C(=O)Nc2nc3ccccc3s2)C(c2cccc(Cl)c2)C2=C(CC(C)(C)CC2=O)N1 (centres undefined) ?
MITF primary: 8.1; GPR151 activ: -1.6; TEAD-YAP block: -0.2; FBW7 activator: 1.1
